From PubChem BioAssay AID624040 (The Scripps Research Institute Molecular Screening Center, 2012)
About 2,100 (0.58%) of roughly 360,000 compounds were called active.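 Rule for the calls: active = inhibition above a per-plate cutoff, the mean of that plate's test compounds plus 3 SD (cut at about 27% in these data); inactive = the rest.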 The sample as a whole holds a higher share of actives than the screen did.

biological target: Muscarinic acetylcholine receptor M5 (Homo sapiens) (UniProt P08912); assay: CHRM5 blockers of acetylcholine calcium response – CHO cells, Fluo-8 calcium fluorescence, primary screen (AID 624040); conditions: CHO-hM5 cells, ACh EC80, at 3 µM, hits give high values;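 note: 0% = acetylcholine EC80 with DMSO and 100% = DMSO without agonist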
Sequence (P08912 whole entry, looked up): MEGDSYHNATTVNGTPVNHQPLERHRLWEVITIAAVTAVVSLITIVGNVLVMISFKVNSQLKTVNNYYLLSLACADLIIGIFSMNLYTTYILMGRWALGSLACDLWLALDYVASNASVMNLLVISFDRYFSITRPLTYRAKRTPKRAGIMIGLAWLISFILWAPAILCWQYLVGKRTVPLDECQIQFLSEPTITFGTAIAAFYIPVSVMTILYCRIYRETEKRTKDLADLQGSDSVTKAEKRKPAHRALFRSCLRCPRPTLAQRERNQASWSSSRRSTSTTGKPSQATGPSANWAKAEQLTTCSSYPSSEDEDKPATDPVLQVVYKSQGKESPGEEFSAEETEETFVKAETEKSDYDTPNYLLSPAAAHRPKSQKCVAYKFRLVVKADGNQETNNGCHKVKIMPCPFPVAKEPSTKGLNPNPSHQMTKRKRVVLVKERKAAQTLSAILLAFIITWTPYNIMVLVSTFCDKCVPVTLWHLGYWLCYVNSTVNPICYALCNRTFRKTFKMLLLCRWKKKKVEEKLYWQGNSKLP

| Structure (SMILES) | inhibition |
| --- | --- |
| COc1ccc(CNC(=O)COc2cccnc2[N+](=O)[O-])cc1 | 8.36% (inactive) |
| O=C(Nc1ccc(Cl)cn1)c1ccccc1-c1ccccc1 | 10.9% (inactive) |
| CCCc1cc(=O)[nH]c2nnc(SCC(=O)Nc3nnc(SCC)s3)n12 | 6.93% (inactive) |
| CCN(CC)S(=O)(=O)c1ccc(N(C)CCc2ccc(OC)c(OC)c2)nc1 | 3.43% (inactive) |
| O=C1C2C3C=CC(C3)C2C(=O)N1c1ccc(-c2nc3ccccc3c(=O)o2)cc1 (centres undefined) | -6.13% (inactive) |
| COC(C/C=C/C(=O)[C@@H](C)OCc1ccccc1)OC | 3.64% (inactive) |
| O=C(NC1=CC(=O)c2ccccc2C1=O)c1ccccc1 | 36.2% (active) |
| O=C(COC(=O)c1cc(-c2cccs2)nn1-c1ccccc1)Nc1cc([N+](=O)[O-])ccc1Cl | 1.74% (inactive) |
| CC(Sc1nn(-c2ccc(Cl)cc2)c(=S)s1)C(=O)NCC1CCCO1 (centres undefined) | -4.62% (inactive) |
| COc1cccc(CNC(=O)CCC2CCCN(C(=O)c3cc(C)[nH]n3)C2)c1 (centres undefined) | 32.7% (active) |
| CC[C@]12c3[nH]c4ccc(Cl)cc4c3CCN1C(=O)[C@@H](CC(=O)NCCCOC)C[C@@H]2C(=O)N1CCN(C(=O)C2CC2)CC1 | 0.99% (inactive) |
| CCOc1ccc(C(=O)Nc2ccc(S(=O)(=O)Nc3cc(C)on3)cc2)cc1 | 7.9% (inactive) |
| CC(=O)Nc1cccc(-c2ccnc3c2CC(C)(C(=O)NCc2ccccc2)O3)c1 (centres undefined) | -11.6% (inactive) |
| Cc1cccc(C(=O)NCC(=O)OCC(=O)N(C)CC(=O)Nc2ccccc2Cl)c1 | 9.75% (inactive) |
| CC(Sc1nnc(CNC(=O)c2ccccc2F)n1C)C(=O)Nc1nccs1 (centres undefined) | 5.11% (inactive) |
| O=C(NCCN1CCN(C(=O)c2cccc([N+](=O)[O-])c2)CC1)C(=O)NCc1ccc(Cl)cc1 | 10.1% (inactive) |
| CCCCC(=O)NNC(=S)NC(=O)C(c1ccccc1)c1ccccc1 | 28.1% (active) |
| Cc1ccc(NC(=O)CN(C)CC(=O)Nc2cccc(F)c2)cc1[N+](=O)[O-] | 35.5% (active) |
| COc1ccc(C(=O)NC2CC2)cc1OC1CCN(C/C=C/c2ccccc2)CC1 | 3.15% (inactive) |
| O=C(CCc1nnc2ccc(NCc3ccccc3Cl)nn12)NCC1CCN(C2CCCC2)C1 (centres undefined) | 1.64% (inactive) |

| Structure (SMILES) | inhibition |
| --- | --- |
| CC(C)c1ccc(NC(=O)CCN2C(=O)c3ccc([N+](=O)[O-])cc3C2=O)cc1 | -6.62% (inactive) |
| O=C(CC(O)(C(F)(F)F)C(F)(F)F)Nc1ccc(Cl)c(Cl)c1 | 17.8% (inactive) |
| CCC(=O)c1ccc(OCC(=O)N(CC)CC2COc3ccccc3O2)cc1 (centres undefined) | -6.74% (inactive) |
| O=C(NCC1(N2CCCCC2)CCCCC1)c1ccc(NS(=O)(=O)c2ccc(F)cc2)cc1 | 6.39% (inactive) |
| CC(C)(C)NCc1cc(Br)ccc1OC1CCCC1 | -2.57% (inactive) |
| Cc1cc2cc(CNC(=O)c3cccs3)ccc2[nH]1 | 97.7% (active) |
| Cc1ccc(S(=O)(=O)N2CCCC(C(=O)N3CCN(C)CC3)C2)cc1 (centres undefined) | -2.93% (inactive) |
| CN(C)c1ccc(NC(=S)N(CCc2ccccc2)C2CC(=O)N(c3c(Cl)cccc3Cl)C2=O)cc1 (centres undefined) | -4.62% (inactive) |
| CCN(CC)C(=O)C1CCC(C)(C(=O)O)C1(C)C (centres undefined) | 8.62% (inactive) |
| CC(C)NS(=O)(=O)c1ccc(OCC(=O)NC2CCCCCC2)cc1 | 1.3% (inactive) |
| CC(=O)Nc1ccc(NC(=O)C(C)OC(=O)C2CC(=O)N(CCc3ccccc3)C2)cc1 (centres undefined) | 7.46% (inactive) |
| CCOc1cc(C(C(=O)NCC2CCCO2)N(C(=O)Cn2nnc3ccccc32)c2cccc(OC)c2)ccc1O (centres undefined) | 31.8% (active) |
| COc1ccc(C(C(=O)NCC2CCCO2)N(C(=O)Cn2nnc3ccccc32)c2ccc(NC(C)=O)cc2)cc1OC (centres undefined) | -5.21% (inactive) |
| O=C(NCC(=O)N1CCC2(CC1)NCCc1[nH]cnc12)c1ccc(Br)cc1 | -15.5% (inactive) |
| Fc1cccc2ncnc(OCc3ccccc3)c12 | 4.79% (inactive) |
| CC(=O)N1CCN(Cc2cc(=O)oc3cc(C)ccc23)CC1 | -1.45% (inactive) |
| CC(=O)c1c(C)[nH]c(C(=O)COC(=O)c2cccc(S(=O)(=O)N(C)c3ccccc3)c2)c1C | 74.2% (active) |
| CCSc1nsc(NC(=O)Nc2cccc(C(C)=O)c2)n1 | 22.5% (inactive) |
| Cc1cc(CN(C)C(=O)c2cc(COc3ccc(C)c(C)c3)on2)n[nH]1 | -7.18% (inactive) |
| c1ccc2c(c1)CSc1sccc1C2=C1CCNCC1 | 99% (active) |

| Structure (SMILES) | inhibition |
| --- | --- |
| CCOC(=O)c1c(/N=C/C2C(=O)CC(C)(C)CC2=O)sc(C)c1C | -2.97% (inactive) |
| CC1CC(NC(=O)/C(C#N)=C/c2ccc[nH]2)CC(C)(C)C1 (centres undefined) | 1.56% (inactive) |
| CCOC(=O)N1CCC(NC(=O)Cn2cc3c(n2)CCCCC3)CC1 | 0.05% (inactive) |
| O=C(O)C(c1cccs1)C1(O)CCCCC1 (centres undefined) | 9.55% (inactive) |
| COC(=O)C1=C(C)N(c2ccc(C)cc2)/C(=C/c2ccc(O)cc2)C1=O | 3.87% (inactive) |
| COc1ccc(CCNc2cc(C)nc3c(-c4ccc(Cl)cc4)c(C)nn23)cc1OC | 0.85% (inactive) |
| Cc1ccc(N2C(=O)C3C(c4ccccc4)(C2=O)C3(c2ccccc2)c2ccccc2)cc1 (centres undefined) | 15.6% (inactive) |
| O=S(=O)(NCCc1ccc(Cl)cc1)c1cccs1 | 2.77% (inactive) |
| Cc1ccc(NC2=C(Cl)C(=O)OC2OC(=O)c2ccccc2C)cc1 (centres undefined) | 5.07% (inactive) |
| OC(C#CCN1CCOCC1)(c1ccccc1)C1CCCCC1 (centres undefined) | 7.29% (inactive) |
| COc1ccccc1C(CNC(=O)c1cccc(NS(=O)(=O)c2ccc(Br)cc2)c1)N(C)C (centres undefined) | 93.8% (active) |
| CCN(CC)S(=O)(=O)c1ccc(N(C)Cc2cccc(OC)c2OC)nc1 | 22.7% (inactive) |
| CC(C)CN(C(=O)Cn1c(=O)cnc2ccccc21)C1CCS(=O)(=O)C1 (centres undefined) | 99.6% (active) |
| CCOC(=O)C1=NN(c2ccc(Cl)cc2)/C(=C/C2=NCCc3cc(OC)c(OC)cc32)S1 | -2.43% (inactive) |
| Cc1ccc(C(=O)N/C(=C/c2ccco2)C(=O)NCCc2c[nH]c3ccccc23)cc1C | 0.84% (inactive) |
| CN(C)C(=O)c1ccc(NC(=O)c2ccccc2-c2ccccc2)cc1 | 12.5% (inactive) |
| CC(CN1CCCCC1)c1ccccc1 (centres undefined) | 2.28% (inactive) |
| COc1ccc(CNS(=O)(=O)c2cc(-c3cc(C)no3)ccc2C(C)C)cc1 | 27.2% (active) |
| O=C(c1ccc2c(c1)C(=O)N(Cc1ccncc1)C2=O)N1CCN(S(=O)(=O)c2ccc(OC(F)(F)F)cc2)CC1 | 11.6% (inactive) |
